Assay outcomes deposited in PubChem BioAssay by National Center for Advancing Translational Sciences (NCATS).
IL-1B inflam inh – inflammasome signaling inhibition, IL-1 beta readout | THP-1 LPS/ATP IL-1B secretion, AlphaLISA, 16 h; hits give low values | AID 743279 | hit rate 4.7% among 360,000 | activity change, % at 57.5 µM; in the data active means activity change below about -50%; inconclusive means mostly about -30% to -49%
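THP-1 cells pretreated 1 hr with compounds (up to 57.5 uM final), then stimulated with LPS (250 ng/mL final) plus ATP (1.25 mM final); secreted IL-1B measured by AlphaLISA after 16 hr, decreased signal indicating inhibition.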
HT1080NT lethal – kills 2HG-producing HT-1080-NT fibrosarcoma cells. HT-1080-NT fibrosarcoma viability, CellTiter-Glo ATP luminescence, 48 h. Potency, µM (titrated, usually from 46.1 µM), for the others: top-dose activity, negative = less viability, hits mostly cytotoxic. hit rate 1.6% among 360,000. AID 686970;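 further: NT is the 2HG producing partner of a matched IDH1 knockdown line; potency means the concentration at half of the fitted maximal effect; 0% = DMSO-treated cells and -100% = media-only wells without cells; nearly all actives have a fitted effect of over 55% in size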
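Fibrosarcoma NT cells, 750 per well in 5% FBS RPMI, were exposed to compound for 48 hours. Viability: CellTiter-Glo luminescence.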
TDP1 cell noCPT – qHTS for Inhibitors of human tyrosyl-DNA phosphodiesterase 1 (TDP1): qHTS in cells in absence of CPT | AID 686978, 2013 | Potency, µM (series often up to 46.2 µM), for inactives: top-dose activity change, negative = growth inhibition, most hits filed as inhibitors | hit rate 15% among 420,000 | DT40 Tdp1-/- hTDP1 cells, no CPT, ATP luminescence, 48 h; further: potency means the concentration at half of the fitted maximal effect; nearly all actives have a fitted effect of over 55% in size
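No-CPT arm: Tdp1-/-;hTDP1 DT40 cells (400/well) plus compounds, incubated ≥48 hr at 37 °C. Readout CellTiter-Glo luminescence.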
HT1080 IDH1KD tx – HT-1080 IDH1 knockdown cell toxicity (counter line) | HT-1080 IDH1 knockdown viability, ATP luminescence, 48 h | Potency, µM (series often up to 46.1 µM), for the others: at the highest dose activity, negative = toxicity, actives largely listed as cytotoxic | hit rate 2% among 360,000;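 further: potency means the concentration at half of the fitted maximal effect; 0% = DMSO wells and -100% = cell-free medium wells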
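Using the IDH1-knockdown HT-1080 line run in the same batch and compound series as the NT line, viability after 48 h at 37 °C was determined by CellTiter-Glo luminescence and expressed as % activity.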
DT40 TDP1 CPT – DT40-hTDP1 cell growth loss with CPT; chicken DT40 Tdp1-/-;hTDP1 cells + 20 nM CPT, ATP luminescence, 48 h; Potency, µM (series often up to 46.2 µM), for inactives: at the highest dose activity change, negative = growth inhibition, hits mostly inhibitors; hit rate 12% among 420,000; AID 686979; further: potency means the concentration at half of the fitted maximal effect; nearly all actives have a fitted effect of over 55% in size
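Chicken DT40 Tdp1-/- cells complemented with human TDP1, 400 cells/well, exposed to compounds plus 20 nM camptothecin for at least 48 h at 37 C; viability read as ATP content by CellTiter-Glo luminescence.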
An asterisk follows results filed as active; i = inactive; u = inconclusive; x = no result shown; [ ] = dose if it differs, or a comment. In the library only some 19% were active in any assay of this set; here they are far more common. Unless noted, the call rests on the fitted dose curve; in most records, active means well fitted curve in the direction sought with a large enough effect; inconclusive means small, poorly fitted or top-dose-only effect, or another doubt; inactive means no such curve, though single readings can be large; an effect the other way counts as inactive or inconclusive. Unless noted, on the % scale 0 is the no-effect control and ±100 the full control effect.

SMILES | IL-1B inflam inh | HT1080NT lethal | TDP1 cell noCPT | HT1080 IDH1KD tx | DT40 TDP1 CPT
COc1ccc(C(=O)N2CCOC2CNC(=O)C(=O)NCc2ccccn2)cc1 (stereo not drawn) | 3.9 | 14.9% | -13.2% | 4.5% | 2.7%
Cc1nc2ccccc2nc(C)c1=NO | 21.5 | 4.8% | -17.6% | 1.8% | u
CC(C)C[C@H]1CN([C@@H](Cc2ccccc2)CN2CCC[C@@H]2CN2C(=O)C(=O)NC[C@@H]2Cc2ccc(O)cc2)C(=O)C(=O)N1CC1CCCCCC1 | -17.0 | u | u | u | u
Cc1nnc(SCC(=O)NC2CCCC2)n1C(C)C | -7.7 | 14.9% | 1.4% | 12.3% | 3.3%
O=C(COc1ccccc1C(=O)Nc1ccccc1)Nc1ccccc1Cl | x | -20.4% | u | -0.9% | u
CC(C)(C)OC(=O)NCCCCCNC(=O)c1[nH]cnc1C(=O)N[C@@H](CCCCNC(=O)OC(C)(C)C)C(=O)OC(C)(C)C | -20.6 | u | 16.4µM* | -24.0% | 16.4µM*
CC(C)N1C(=O)C2C(c3ccccc3O)NC(C)(C(=O)O)C2C1=O (stereo not drawn) | 1.9 | 5.1% | -7.8% | 4.0% | -2.6%
C[C@@]12C(=O)N(c3ccc(Br)cc3)C(=O)N1[C@@H]1c3ccccc3OC[C@@H]1[C@H]2c1ccccc1 | -2.3 | 2.4% | 18.4µM* | 5.5% | u
NC(=S)n1[nH]c(-c2ccc([N+](=O)[O-])cc2)c(N=Nc2cccc(Cl)c2)c1=O | u | u | 6.51µM* | u | 8.2µM*
COc1cccc(C(=O)Nc2ccc3ccccc3c2)c1 | u | -18.1% | u | -23.4% | -27.3%
O=C(NCc1ccccc1)NC1CC2CCC(C1)N2Cc1ccco1 (stereo not drawn) | 3.3 | 8.0% | -19.7% | 10.4% | 9.8%
Cc1ccc(NC(=O)c2ccccc2OCC(=O)c2ccccc2)cc1 | -24.5 | -10.5% | u | -17.9% | u
C=CCNC(=O)Nc1ccc(F)c(Cl)c1 | -1.6 | 11.2% | -9.9% | 7.1% | -18.9%
O=C(COc1cc2oc(=O)cc(-c3ccccc3)c2cc1Cl)NC(Cc1c[nH]c2ccc(O)cc12)C(=O)O (stereo not drawn) | 37.0 | 0.9% | -5.7% | -7.4% | -21.7%
CC(C)Cn1c(N)c(C(=O)COC(=O)c2cnccn2)c(=O)n(C)c1=O | 39.3 | 4.7% | -16.4% | 3.1% | u
COc1ccc(-c2nnc3ccc(SCC(=O)N4CCN(c5ccccc5)CC4)nn23)cc1 | -3.8 | 13.4% | u | 14.3% | u
COCCNc1nc(NCc2ccccc2)nc2ccsc12 | -25.8 | -29.0% | 9.2µM* | 0.0% | 20.6µM*
COc1cccc(CNCc2ccc(OC)c3ccccc23)c1OC | -84.1* | u | 16.4µM* | u | 20.6µM*
COc1ccc(NS(=O)(=O)c2ccc3c(c2)CCC(=O)N3)cc1O | 0.7 | -0.1% | 3.6% | -3.9% | u
Cc1cccc(C(=O)NC(=S)NNC(=O)c2ccc(Cl)cc2)c1 | 0.0 | u | u | 8.2µM* | u
CCCC(=O)NC(=S)Nc1ccccc1C(F)(F)F | 21.4 | -8.9% | -14.6% | -4.9% | -10.8%
COC(=O)[C@]1(C)CCC[C@@]2(C)C3CC[C@]4(OC(C)=O)C[C@@]3(CCC21)CC4=O (stereo partly drawn) | 23.8 | -2.4% | u | -0.4% | 20.6µM*
Fc1ccc2[nH]c3c(Cl)ncnc3c2c1 | -96.3* | -14.4% | -19.1% | -11.4% | -2.6%
C[C@H]1CN(C2CCCCC2)C(=O)[C@@H]1CC(=O)NCc1ccccc1 | 21.1 | 0.0% | u | 0.0% | u
Cc1ccc(SCc2nn(C)c(Cl)c2C=O)cc1 | 3.4 | 2.0% | -26.2% | -18.6% | 11.8%
SMILES | IL-1B inflam inh | HT1080NT lethal | TDP1 cell noCPT | HT1080 IDH1KD tx | DT40 TDP1 CPT
Cc1cccc(N2CCN(C(=O)COc3ccc4c(c3)CCC4)CC2C)c1 (stereo not drawn) | -13.7 | -0.5% | u | 1.5% | u
O=C(COC(=O)CNS(=O)(=O)c1ccc(Br)cc1Cl)NCCc1ccccc1 | i | 4.8% | 11.1% | 16.7% | -11.7%
COc1ccc(/C=C2/CCCC(CN(C)C)C2=O)cc1 (stereo not drawn) | -72.1* | 5.7% | 0.581µM* | 8.2µM* | 0.517µM*
Brc1cc(Br)c2ncnc(N3CCCCC3)c2c1 | -18.2 | 9.2µM* | 13µM* | u | 20.6µM*
CC(=O)Nc1nonc1-c1nc2ccccc2n1N(C(C)=O)C(C)=O | -7.9 | -10.0% | -12.7% | u | -14.7%
Cc1ccc(C)c(NC(=O)Cn2c(=O)n(Cc3ccccc3)c(=O)c3oc4ccccc4c32)c1 | x | x | 5.8µM* | x | 4.61µM*
O=c1[nH]c2cc3c(cc2cc1C(c1nnnn1CC1CCCO1)N1CCCCCC1)OCCO3 (stereo not drawn) | -4.3 | -4.8% | 14.6µM* | 5.1% | u
CCCCNC(=S)N/N=C/c1ccc(OCC(=O)Nc2c(C)cc(C)cc2C)c(OC)c1 | 27.0 | 11.6% | u | 8.0% | -27.6%
Cc1cccc(C(=O)Nc2ccc3nc(SCC(=O)N4CCc5ccccc54)sc3c2)c1 | x | x | 4.61µM* | x | 5.8µM*
Cc1nc(-[n+]2nc(-c3ccncc3)nn2-c2ccccc2)sc1C | u | 25.9µM* | 1.84µM* | 10.3µM* | 1.46µM*
Cc1cc(-c2nn(-c3ccccc3F)cc2CNCCc2cnccn2)c(C)s1 | -62.5* | -13.0% | -28.3% | -22.6% | u
O[C@H]1C[C@H](c2ccccc2)N(Cc2cccs2)C[C@@H]1n1cc(C2CC2)nn1 | -10.1 | -19.9% | 20.6µM* | -17.5% | u
CCOc1ccc(C2Nc3ccc4ccccc4c3-c3c2c(=O)oc2ccccc32)cc1 (stereo not drawn) | -55.0* | 7.5% | u | u | u
Cc1cc(C)n(-c2ccc(Cl)c(C(=O)Nc3cc(C(F)(F)F)ccc3Cl)n2)n1 | 13.7 | 8.6% | u | -1.3% | u
CNCCCCc1cnc(C)c2[nH]c3ccccc3c12 | x | x | -22.0%[9.04 µM] | x | 6.5%[9.04 µM]
CC1(C(=O)NS(=O)(=O)c2ccc(C#N)cc2)CCN1C(=O)Cc1cc(F)ccc1F (stereo not drawn) | 12.2 | 27.8% | 10.2% | 14.3% | -3.9%
COc1cccc(C(=O)Nc2ccc(NC(=O)Cc3ccccc3)cc2)c1 | 1.5 | -27.7% | u | u | 1.7%
COc1cc2oc(=O)cc(-c3ccc(-c4ccc(N(C)C)cc4)cc3)c2c(OC)c1OC | 12.9 | -2.1% | u | -5.1% | u
CCOC(=O)c1c(-c2ccc(C)cc2)csc1NC(=O)CCN1CC(C)OC(C)C1 (stereo not drawn) | -5.6 | -17.4% | 25.9µM* | u | u
CCc1nnc(NC(=O)c2cccc(C(=O)Nc3nnc(CC)s3)n2)s1 | 75.6 | -0.9% | 0.0206µM* | -12.9% | 0.146µM*
CCn1c(N2CCN(S(=O)(=O)CC)CC2)nc2ccccc21 | 26.3 | 11.3% | -0.3% | 11.8% | 4.9%
